Values joined by “and” are separate entries in the source; they are usually repeats but may differ in a detail not shown here. Equal values may be shown once. About 83,000 compounds went through this panel and 20% of them were active in at least one assay; those are over-represented in the sample as a whole.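 Single-dose data. Exposure time 48 hours. Values below 10 considered active.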
Key:
Assay in all cases: NCI-60 one-dose screen, 48 h (100 = growth as untreated, 0 = no growth, -100 = all killed)
Conditions in all cases: 10 µM unless noted
[1] = system: NCI-H23 lung
[2] = system: NCI-H226 lung
[3] = system: HOP-62 NSCLC
[4] = system: NCI-H460 lung
[5] = system: HOP-92 NSCLC
[6] = system: NCI-H522 lung
[7] = system: A549/ATCC NSCLC
[8] = system: 786-0 renal
[9] = system: COLO 205 colon
[10] = system: DU-145 prostate
[11] = system: K-562 leukemia
[12] = system: MALME-3M melanoma
[13] = system: MDA-MB-231 breast
[14] = system: RXF 393 renal
[15] = system: SF-268 CNS
[16] = system: SF-295 CNS
[17] = system: SF-539 CNS
[18] = system: UACC-257 melanoma
[19] = system: M14 melanoma

Measured: growth

COCCNC(C)=O
inactive: [1] 107% | [2] 90.3% | [3] 98.4% | [4] 102% | [5] 102% | [6] 96.6% | [7] 104% | [8] 97.5% | [9] 108% | [10] 112% | [11] 105% | [12] 114% | [13] 99.2% | [14] 104% | [15] 101% | [16] 96.3% | [17] 99.5% | [18] 112% | [19] 109%

Cc1ccc(NC(=S)N/C=C(\c2ccccc2)S(=O)Cc2ccccc2)c(C)c1 (configuration not stated)
inactive: [1] 99.7% | [2] 90.2% | [4] 101% | [5] 80.1% | [6] 90.5% | [7] 97.7% | [8] 98.2% | [9] 104% | [10] 109% | [11] 98.2% | [12] 106% | [13] 104% | [14] 106% | [15] 101% | [16] 98.9% | [17] 103% | [18] 98.9% | [19] 97.3%

COc1ccc2nccc(Cl)c2c1
inactive: [1] 98.4% | [2] 85.1% | [3] 98.4% | [4] 109% | [5] 98.7% | [6] 90.7% | [7] 91.9% | [8] 94.7% | [9] 105% | [10] 101% | [11] 110% | [12] 103% | [13] 102% | [14] 105% | [15] 92.8% | [16] 107% | [17] 104% | [18] 91.9% | [19] 107%

COc1ccc([N+](=O)[O-])cc1OC
inactive: [1] 98.5% and 106% | [2] 101% and 98.2% | [4] 102% and 111% | [5] 93.5% and 92.7% | [6] 111% and 93.7% | [7] 93% and 92.9% | [8] 104% and 95% | [9] 112% and 115% | [10] 111% and 118% | [11] 102% and 103% | [12] 117% and 104% | [13] 111% and 108% | [14] 114% and 104% | [15] 100% and 108% | [16] 102% and 105% | [17] 93.9% and 98% | [18] 90.1% and 95% | [19] 98.9% and 113%

CC(=O)Nc1cscc1NC(C)=O
inactive: [1] 103% | [2] 96.8% | [3] 98.2% | [4] 101% | [5] 112% | [6] 91.3% | [7] 104% | [8] 101% | [9] 100% | [10] 98.4% | [11] 125% | [12] 88.4% | [13] 101% | [14] 107% | [15] 96.2% | [16] 87.3% | [17] 90.7% | [18] 104% | [19] 104%

Cc1ccc2cccc([N+](=O)[O-])c2n1
inactive: [1] 108% and 95% | [2] 101% | [3] 103% and 95.1% | [4] 117% and 107% | [5] 123% and 96.2% | [6] 90.2% and 93.8% | [7] 103% and 104% | [8] 118% and 98.3% | [9] 104% and 106% | [10] 116% and 109% | [11] 91% and 88.7% | [12] 99.1% and 108% | [13] 107% and 104% | [14] 119% and 110% | [15] 103% | [16] 108% and 110% | [17] 105% and 103% | [18] 102% and 107% | [19] 121% and 97.9%

Reference: PubChem BioAssay (NCI)
